Screening data as filed in PubChem BioAssay.
TSG101-PTAP inh = blocks PTAP/TSG101 interaction to inhibit HIV-1 budding. Fluorescence polarization, FITC-PTAP peptide / Tsg101 binding. Potency, µM (highest dose often 115 µM), without a hit: at the top dose activity change, negative = inhibition, usual class: inhibitors. 340,000 tested, under 10 active. AID 493005; active = well fitted inhibition curve with a large enough effect in the main read-out, with a control signal flat, not every such curve was filed as active; inconclusive = small, poorly fitted or top-dose-only effect, or effect the other way, or a change in a side signal; inactive = no such curve, though single readings can be large or run the other way; also: % of control where 0% means no effect
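Fluorescence polarization binding of Tsg101 binding domain (10 uM final) to FITC-labeled PTAP peptide (50 nM final) in HEPES pH 7.5 buffer with NaCl, Tween 20, EDTA, TCEP. Compounds added before peptide; binding 20 min at RT.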
PLK1 PBD block = blocks phosphopeptide binding to human PLK1 polo-box domain | AID 720504 | Potency, µM, for inactives: max response, negative = inhibition, actives largely listed as inhibitors | P53350 | Plk1 PBD binding of FITC phosphopeptide, fluorescence polarization | hit rate 2.8% among 360,000; also: series mostly up to about 57 µM; % is scaled to controls: 0 for no effect and ±100 for the full control effect; nearly all actives have a fitted effect of over 65% in size
USP1-UAF1 inh = blocks the human USP1/UAF1 deubiquitinase complex | Potency, µM (titrated, usually from 57.1 µM), for inactives: at the highest dose activity change, negative = inhibition, most hits filed as inhibitors | hit rate 0.23% among 390,000 | recombinant USP1/UAF1, Ub-Rhodamine cleavage fluorescence | O94782 | AID 743255; also: % is scaled to controls: 0 for no effect and ±100 for the full control effect; nearly all actives have a fitted effect of over 60% in size
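USP1/UAF1 complex at 1 nM was preincubated with compound for 15 min at room temperature, then Ub-Rho substrate (150nM final) was added. Fluorescence (480/540 nm) was read kinetically, 6 reads every 60 seconds.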
VDR inhibitor = inhibitors of human vitamin D receptor | P11473 | AID 504847 | VDR-SRC2-3 peptide fluorescence polarization, 2 h | Potency, µM, for inactives: max response, negative = inhibition, hits mostly inhibitors | hit rate 0.93% among 400,000; also: % is scaled to controls: 0 for no effect and ±100 for the full control effect
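FP read-out; VDR + SRC2-3 coactivator peptide; 23 nl compound by pintool; 2 h RT incubation; reagents held at 4 deg C, protected from light.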
KAT2A inh = blocks human GCN5L2 histone acetyltransferase; GCN5L2 HAT assay, ThioGlo1 CoA-SH fluorescence; Potency, µM (titrated, usually from 58.9 µM), for the others: top-dose activity change, negative = inhibition, usual class: inhibitors; hit rate 0.21% among 390,000; also: % is scaled to controls: 0 for no effect and ±100 for the full control effect
Target sequence (Q92830 whole entry, looked up): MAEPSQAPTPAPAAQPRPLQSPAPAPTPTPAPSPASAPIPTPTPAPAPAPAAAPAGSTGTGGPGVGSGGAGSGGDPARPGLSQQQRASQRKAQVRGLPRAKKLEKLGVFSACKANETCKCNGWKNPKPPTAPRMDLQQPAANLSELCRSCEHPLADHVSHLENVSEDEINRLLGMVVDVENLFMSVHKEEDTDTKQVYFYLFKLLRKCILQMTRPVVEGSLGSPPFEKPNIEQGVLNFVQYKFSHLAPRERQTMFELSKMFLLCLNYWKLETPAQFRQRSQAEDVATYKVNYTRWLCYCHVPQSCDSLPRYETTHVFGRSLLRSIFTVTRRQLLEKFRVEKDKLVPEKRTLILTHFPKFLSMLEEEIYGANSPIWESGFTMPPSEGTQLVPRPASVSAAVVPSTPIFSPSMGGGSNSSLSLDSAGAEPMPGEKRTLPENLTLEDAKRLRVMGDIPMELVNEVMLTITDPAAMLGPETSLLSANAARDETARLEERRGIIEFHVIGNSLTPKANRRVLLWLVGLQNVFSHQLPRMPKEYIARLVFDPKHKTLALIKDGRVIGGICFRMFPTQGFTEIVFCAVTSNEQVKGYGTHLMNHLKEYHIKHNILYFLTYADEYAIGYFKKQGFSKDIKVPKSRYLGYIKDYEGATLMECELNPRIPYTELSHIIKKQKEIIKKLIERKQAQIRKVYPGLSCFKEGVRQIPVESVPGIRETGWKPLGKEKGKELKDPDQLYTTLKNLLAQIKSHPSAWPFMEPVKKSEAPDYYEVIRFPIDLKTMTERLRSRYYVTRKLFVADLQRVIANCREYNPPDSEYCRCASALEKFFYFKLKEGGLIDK
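Preincubate 20nM GCN5L2 with compound 15 min, RT → add 50uM ThioGlo1 + 75uM H3(1-25) + 70uM acetyl-CoA → read fluorescence 0 and 20 min. Primary qHTS; fluorescent artifacts likely.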
Active calls of the source: *; ? = inconclusive; · = no result given; ! = repeats disagree; [ ] = dose if it differs, or a comment. A selection: hits, their analogues and other compounds. The true share with any hit is near 3%. Unless noted, calls follow the shape of the dose curve; as a rule, active = well fitted curve in the direction sought with a large enough effect; inconclusive = small, poorly fitted or top-dose-only effect, or another doubt; inactive = no such curve, though single readings can be large; an effect the other way counts as inactive or inconclusive. Potency is read from the fitted curve at half-maximal effect.

SMILES	TSG101-PTAP inh	PLK1 PBD block	USP1-UAF1 inh	VDR inhibitor	KAT2A inh
COc1ccc(S(=O)(=O)N(CC(=O)NC2CC3CCC2C3)c2ccccc2OC)cc1 (stereo unspecified)	-2%	27µM*	-18%	?	-4%
CCc1nn(CCCC(=O)N2CCN(c3cc(Cl)ccc3C)CC2)c(=O)c2cc3occc3n12	·	·	-11%	-7%	-4%
CCCCn1c(SCc2ccc(Cl)cc2)nc2c1c(=O)[nH]c(=O)n2C	-7%	21µM*	-9%	89µM*	-8%
CCOc1cc(/C=C2\C(=N)N3N=C(S(C)(=O)=O)SC3=NC2=O)ccc1OCCOc1cccc(OC)c1	-5%	27µM*	?	?	?
CCOC(=O)c1c(-c2ccccc2)csc1NC(=O)COc1ccc2c(C)cc(=O)oc2c1	0%	27µM*	-17%	-17%	-4%
CC(=O)NC(c1ccco1)c1cc(Br)c2cccnc2c1O (stereo unspecified)	·	·	·	·	2%
O=C(O)CCN1C(=O)/C(=C\c2ccncc2)SC1=S	-3%	0%	-23%	-7%	-2%
CNC[C@H](O)c1ccc(O)c(O)c1	-4%	-4%	-26%	32µM*!	5%
CCCn1c2ccccc2c2cnn(CC(=O)N3CCN(c4ccccc4F)CC3)c(=O)c21	·	·	-14%	14%	-5%
Cc1nn(-c2ccc(N3CCOCC3)nn2)c(C)c1CCC(=O)NCc1ccc(OC(C)C)cc1	·	·	-4%	4%	2%
O=C(CSc1nnc(COc2ccc(Cl)cc2)o1)N1CCN(c2ccccc2)CC1	0%	30µM*	-6%	?	-6%
Cc1ccccc1-c1cc(N2CCNCC2)ncn1	·	·	·	45µM*	?
Cc1ccc(S(=O)(=O)NCCCCCC(=O)Nc2ccccc2C)cc1	-5%	0%	-13%	4%	-10%
COc1ccc(NC(=S)Nc2cc(-c3ccccc3)[nH]n2)cc1Cl	-13%	21µM*	-13%	-30%	-12%
Cc1cccc(OCC(=O)OC(C)CN2CCCCC2)c1 (stereo unspecified)	1%	4%	-19%	6%	-24%
CCOC(=O)CNNC(=O)Nc1ccc(Cl)c(Cl)c1	-4%	-5%	-1%	-23%	2%
Cc1ccc(NC(=O)c2ccc3c(c2)CCN3S(C)(=O)=O)cc1C	0%	3µM*	-1%	?	4%
CC(C)(C)NC(=S)Nc1ccc(Br)cc1	-2%	0%	-16%	22%	?
COc1cccc(CNC(=O)c2cc(-c3ccc(Cl)cc3)n[nH]2)c1	·	·	-23%	-2%	-10%
N#CC1=C(N)C2=CCCC[C@H]2[C@H](c2ccccc2)C1(C#N)C#N	-4%	-27%	-17%	79µM*	-4%
Cc1cc(Nc2cccc(C)c2C)n2cnnc2n1	·	·	1%	0%	0%
N#Cc1cccc(NC(=O)C2CCN(S(=O)(=O)c3ccc4[nH]c(=O)ccc4c3)CC2)c1	·	·	-26%	7%	-3%
[O-]/[N+](=C/c1ccco1)c1ccccc1	-13%	-3%	-8%	11%	-8%
O=C(Cn1nc(N2CCN(c3ccccc3)CC2)ccc1=O)NCc1cccc(Cl)c1	·	·	?	14%	-6%
Cc1c(CC(=O)N2CCN(C(=O)C3COc4ccccc4O3)CC2)c(=O)oc2cc(O)ccc12 (stereo unspecified)	-3%	-13%	-25%	2%	28µM*
SMILES	TSG101-PTAP inh	PLK1 PBD block	USP1-UAF1 inh	VDR inhibitor	KAT2A inh
c1ccc(CNc2nc(NCc3ccco3)nc(N3CCOCC3)n2)cc1	-1%	30µM*	-26%	-7%	-8%
Nc1cccn2c(-c3ccc(Cl)c(Cl)c3)cnc12	-3%	6µM*	-8%	-7%	-8%
CCNC(=S)N(CCc1c(C)[nH]c2ccc(C)cc12)Cc1cccnc1	-8%	-7%	-9%	-6%	-20%
CCN(C(=O)CN(C)S(=O)(=O)c1ccc2c(c1)n(C)c(=O)c(=O)n2C)c1cccc(C)c1	·	·	-9%	2%	-1%
O=C(/C=C/c1ccccc1)COC(=O)c1ccccc1	0%	0%	-11%	10µM*	·
CC(C)(CO)C(O)C(=O)NCCCC(=O)O (stereo unspecified)	·	·	·	1%	·
Cc1ccc(OCc2cc(=O)n3ccsc3n2)c(NC(=O)c2ccco2)c1	·	·	12%	-12%	-3%
O=C(O)c1ccc(NC2=C(n3nnc4ccccc43)C(=O)c3ccccc3C2=O)cc1	-3%	-18%	16µM*	13%	-3%
CC1(C)CC(=O)C2=C(C1)Nc1ccccc1N(C(=O)C1CC1)C2c1ccco1 (stereo unspecified)	-8%	9.5µM*	-14%	-23%	-15%
CC[C@@H]1Cc2[nH][nH]c(=O)c2[C@@H](c2ccc(F)cc2)O1	·	-2%	·	·	·
C=CCNC(=O)c1oc2ccc(S(=O)(=O)N(CC)CC)cc2c1C	?	9.5µM*	-20%	-19%	-6%
CCOc1cc(/C=C2\SC(=S)N(N3CCOCC3)C2=O)ccc1O	-3%	-8%	-19%	-22%	-3%
COCCCN1CC23C=CC(O2)C(C(=O)O)C3C1=O (stereo unspecified)	-2%	27µM*	4%	?	-3%
O=C(/C=C/c1ccccc1)CCN1CCCCC1	-4%	6.7µM*	-5%	28µM*	·
COc1ccc2c(c1)CC(C(=O)NCCCN1CCN(c3cccc(Cl)c3)CC1)CO2 (stereo unspecified)	·	·	-9%	-7%	-13%
CCn1c2ccccc2c2cc(NC(=O)c3coc(=O)c(Br)c3)ccc21	·	·	·	·	-9%
COc1cc(N(C)C)ccc1C=c1c2ccccc2n2c1cc(-c1ccccc1)[n+]2C	-1%	?	?	79µM*	·
O=C(c1cccc(F)c1)N1CCC2(CCCN(c3cccc(-c4ccccc4)c3)C2)CC1	·	·	·	-14%	-9%
C[N+]1(CC2COC(c3ccccc3)(C3CCCCC3)O2)CCCCC1 (stereo unspecified)	·	·	·	1%	22µM*
COc1ccc(C(C)C)cc1S(=O)(=O)NC1CCCC1	-3%	-7%	-16%	-15%	-4%
O=C(NCC(=O)N(CCN1CCOCC1)C(C(=O)NC1CCCC1)c1cccnc1)c1cccs1 (stereo unspecified)	4%	-2%	-7%	9%	2%
CCCCS(=O)(=O)c1oc(-c2cccs2)nc1S(=O)(=O)c1ccc(F)cc1	·	·	-22%	10µM*	-12%
Fc1ccc(C(c2ccc(F)cc2)N2CCN(C/C=C\c3ccccc3)CC2)cc1	·	·	·	10%	11µM*
O=C(O)c1cccc(S(=O)(=O)Nc2ccc3oc(=O)sc3c2)c1	-1%	?	-1%	89µM*	?
Cc1noc(C)c1-c1nc(NCc2cccs2)c2ccccc2n1	·	·	·	45µM*	22µM*
CN1C(=S)SC(/[N+]([O-])=C\c2ccccc2)C1(C)C (stereo unspecified)	-3%	-2%	-11%	-5%	-9%
C=CCSc1n[nH]c(-c2ccc(OCCC)cc2)n1	-5%	-5%	-8%	1%	-22%
